MPTP block – blocks calcium-induced mitochondrial swelling; isolated mouse mitochondria, Ca2+ swelling absorbance, 30 min; inhibition, % at 10 µM; 360,000 compounds, 1.4% hits; AID 602449;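 active = inhibition of 50% or more, scaled per plate between neutral and stimulator controls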;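 note: 0% = DMSO wells given calcium and 100% = 1 mM EGTA wells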
Beta cell apopt – blocks beta cell apoptosis; INS-1E cytokine-induced death, ATP luminescence, 48 h; percent of positive-control rescue, neutral wells zero; protection from apoptosis, % (test concentration not listed); 300,000 compounds, 0.8% hits; AID 435005;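 active = Every replicate reaches about 75%, or at least half do and their mean reaches it too, limit read from the data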;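 note: 0% = cytokine-treated negative control wells and 100% = positive control rescue; higher means more ATP so stronger rescue from cytokine killing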
Calb FLC – affects C. albicans growth with fluconazole; C. albicans CaCi-2 (fluconazole-resistant clinical isolate) + fluconazole, Alamar Blue growth, 48 h; growth inhibition, % (concentration not given with the values); 300,000 compounds, 0.57% hits; AID 1979;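 active = growth inhibition above about 58% in most replicates, limit read from the data, passing the limit was not always enough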;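 note: all wells also contain fluconazole at 8 µg/ml as a sub-toxic cotreatment; 0% = median of DMSO wells and 100% = median of geldanamycin control wells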
Mdm2 MdmX PPI – disrupts the human Mdm2-MdmX interaction. O15151+Q00987. 330,000 compounds, 3% hits. AID 485346. inhibition, % at 8 µM. SaOS-2 split-luciferase Mdm2/MdmX complementation, luminescence;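 active = inhibition of at least 50% at 8 µM in the primary screen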
Target sequence (O15151 whole entry, looked up): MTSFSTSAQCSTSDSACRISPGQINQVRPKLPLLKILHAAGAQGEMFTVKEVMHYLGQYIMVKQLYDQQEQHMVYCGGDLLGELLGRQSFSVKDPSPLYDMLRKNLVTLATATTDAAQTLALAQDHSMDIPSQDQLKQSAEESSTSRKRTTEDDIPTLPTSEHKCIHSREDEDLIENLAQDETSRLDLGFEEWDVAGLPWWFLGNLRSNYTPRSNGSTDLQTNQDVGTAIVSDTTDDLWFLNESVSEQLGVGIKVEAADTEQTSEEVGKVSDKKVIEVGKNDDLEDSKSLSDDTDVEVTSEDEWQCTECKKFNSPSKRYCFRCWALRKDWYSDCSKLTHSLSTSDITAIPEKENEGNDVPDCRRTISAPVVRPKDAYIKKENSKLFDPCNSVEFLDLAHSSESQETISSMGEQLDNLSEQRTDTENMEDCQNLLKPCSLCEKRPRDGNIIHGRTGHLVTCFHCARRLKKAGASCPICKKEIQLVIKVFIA
Target sequence (Q00987 whole entry, looked up): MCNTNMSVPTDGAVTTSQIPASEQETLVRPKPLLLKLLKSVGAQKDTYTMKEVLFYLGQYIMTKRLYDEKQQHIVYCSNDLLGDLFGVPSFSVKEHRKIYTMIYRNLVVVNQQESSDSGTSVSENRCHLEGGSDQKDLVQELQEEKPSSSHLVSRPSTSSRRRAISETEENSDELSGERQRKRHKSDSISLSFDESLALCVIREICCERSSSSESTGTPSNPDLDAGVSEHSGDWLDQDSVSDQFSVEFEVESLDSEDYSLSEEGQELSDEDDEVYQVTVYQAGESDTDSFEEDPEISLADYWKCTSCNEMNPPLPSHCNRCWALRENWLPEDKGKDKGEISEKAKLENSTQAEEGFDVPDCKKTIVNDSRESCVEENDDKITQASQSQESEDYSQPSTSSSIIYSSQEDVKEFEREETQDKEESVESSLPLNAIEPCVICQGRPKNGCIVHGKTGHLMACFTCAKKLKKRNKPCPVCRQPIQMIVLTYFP
CSC inhib – blocks cancer stem cells. cancer stem cell-like cells viability, luminescence. inhibition, % at 7.5 µM. 300,000 compounds, 1.1% hits. AID 2717; in the data active = inhibition above about 75%; tested in HMLE shEcad cells
Rh123 counter – mitochondrial membrane potential, counter-screen; inhibition, % at 10 µM; isolated mitochondria, Rhodamine 123 fluorescence; AID 624504; shares compounds with MPTP block; 5,000 compounds, 78% hits; in the data active = inhibition above about 22%;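 note: 0% = DMSO vehicle and 100% = positive control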
MPTP abs DR – MPTP inhibition, dose response swelling confirmation; shares compounds with MPTP block; isolated mitochondria swelling, absorbance; IC50, µM; 780 compounds, 58% hits; AID 651561; in the data active = IC50 below about 20 µM
MPTP cs DR – active in counter-screen for permeability transition pore inhibitors; shares compounds with MPTP block; isolated mitochondria counterscreen, fluorescence read-out; IC50, µM; 780 compounds, 49% hits; AID 651564; in the data active = IC50 below about 80 µM
The depositor's hits bear a star; i = inactive; x = no result given. This is a sample that favours compounds with a hit; in the whole collection about 4.8% have one here.

SMILES | MPTP block | Beta cell apopt | Calb FLC | Mdm2 MdmX PPI | CSC inhib | Rh123 counter | others
Clc1ccc2[nH]cc(-c3nnnn3-c3ccc4ccccc4c3)c2c1 | 84* | 31 | 9 | 31 | 15 | 77*
CCCCn1nnnc1C1(C)CCC(=O)N1Cc1cc(OC)ccc1OC (stereo not given) | -2 | x | x | x | x | x
O=C1C2CC=CCC2C(=O)N1c1ccc(N2CCN(c3ccccn3)CC2)c([N+](=O)[O-])c1 (stereo not given) | 55* | 8 | 1 | 15 | 55 | 45*
COc1cccc(/C=N/Nc2snc(SC)c2C#N)c1O | 99* | 101* | 2 | 44 | 56 | 86*
Cc1ccc(-c2cc(C(=O)N/N=C/c3c[nH]c4ccccc34)n[nH]2)o1 | 0 | 2 | 6 | 13 | 30 | x
Cc1cc(C)cc(Oc2nc(C(F)(F)F)nc3ccccc23)c1 | 80* | 7 | 4 | 21 | 42 | -4 | MPTP abs DR=>100;MPTP cs DR=78*
O=C(NCCc1ccccc1)C1Cc2c(-c3ccc4c(c3)OCO4)ccnc2O1 (stereo not given) | 0 | x | x | x | x | x
Cc1csc2c(N3CCN(C(=O)c4ccc(C(C)(C)C)cc4)CC3)ncnc12 | 96* | 116* | 20 | 3 | 4 | 83*
CC[C@@]1(C(=O)OC)N[C@H](CN(C)C(=O)c2ccc(F)cc2)[C@@H]2C(=O)N(C)C(=O)[C@@H]21 | 1 | x | x | 4 | x | x
CN(C)c1ccc(NC(=O)Nc2csc3ccccc23)cc1 | 52* | 11 | -8 | -20 | 4 | 54*
COC(=O)N1C(=O)[C@](CC(C)C)(c2ccccc2)N1C(=O)OC | 2 | -11 | -2 | x | 7 | x
CC(C)C[C@H]1CNC(=O)C(=O)N1C[C@@H]1CCCN1C[C@H](Cc1ccccc1)N1C[C@H](Cc2ccccc2)N(CCc2ccccc2)C(=O)C1=O | -3 | x | x | x | x | x
CCOc1ccccc1C(=O)Nc1cc(Cl)ccc1O | 92* | 4 | 34 | 11 | x | 76*
CC(=O)c1cccc(NC(=S)NCc2ccco2)c1 | 2 | -7 | -8 | -20 | x | x
O=C(CSc1ncnc2c1cnn2-c1ccccc1)Nc1ccccc1 | 80* | 2 | 5 | 18 | 17 | 43*
CCOC(=O)N(O)c1ccc(C=Cc2ccccc2)cc1 | 31 | x | x | x | x | x
Cc1cc(F)ccc1C(O)c1ncc(-c2ccccc2F)[nH]1 (stereo not given) | 1 | x | x | x | x | x
O=C(CC1S/C(=N/N=C/c2cccs2)NC1=O)Nc1ccc(Cl)cc1 (stereo not given) | 1 | -5 | 0 | 34 | 12 | x
Cc1ccc2nc(C(Cl)(Cl)Cl)nc(N/N=C/c3ccc([N+](=O)[O-])cc3)c2c1 | 94* | x | x | x | x | 9 | MPTP abs DR=i;MPTP cs DR=11*
COc1cc(NC(=S)Nc2ccc(OC(F)F)cc2)cc(OC)c1 | 80* | 2 | -9 | -10 | -5 | 76*
CCN(CC)C(=O)C1=C(C)N(Cc2ccccc2)C(=O)C(CC(=O)NCc2cccc3ccccc23)C1 (stereo not given) | 1 | x | x | x | x | x
O=C(Nc1cccc(C(F)(F)F)c1)n1cc(-c2ccccn2)c(N2CCOCC2)n1 | 86* | 4 | -6 | -8 | 12 | 96*
O=C(N/C=C\c1ccccc1)NCc1ccc(Cl)cc1Cl | 4 | -12 | 7 | 14 | 1 | x
COc1ccc(-c2nc3cc(NC(=O)Cc4ccc(OC)c(OC)c4)ccc3o2)cc1 | 96* | 25 | 36 | -9 | 14 | 90*
O=C(COc1c(F)c(F)c(C(F)(F)F)c(F)c1F)Nc1ccc(N2CCOCC2)c(Cl)c1 | 90* | 5 | 19 | 17 | 32 | 78*
SMILES | MPTP block | Beta cell apopt | Calb FLC | Mdm2 MdmX PPI | CSC inhib | Rh123 counter | others
CC1C(=O)C(C)C(c2ccccc2F)NC1c1ccccc1F (stereo not given) | -1 | -5 | 7 | -22 | -9 | x
CCC(C)(C)c1ccc(OCCCC[n+]2cccc(C)c2)c(C(C)(C)CC)c1 | 28 | x | -1 | x | x | x
Cc1ccc(F)cc1CNC(=O)c1cc(COc2ccc3ncccc3c2)on1 | 95* | 32 | -8 | 30 | -15 | 105*
CC(Oc1ccc(Br)cc1)C(=O)NCC1(N2CCCCC2)CCCCC1 (stereo not given) | 0 | 22 | x | -12 | 2 | x
Cc1ccc(Oc2ccc(NC(=O)Cn3ccsc3=N)cc2)cc1 | 89* | 0 | 4 | 36 | 48 | -25 | MPTP abs DR=6.3*;MPTP cs DR=>80
O=C(Nc1ccc(C(=O)OC[C@@H]2CCCN3CCCC[C@H]23)cc1)c1cccc(Br)c1 | 70* | -9 | 4 | 43 | -10 | -7 | MPTP abs DR=14*;MPTP cs DR=47*
O=C(Nc1ccncc1)c1ccc(Cl)c(S(=O)(=O)N2CCc3ccccc32)c1 | 58* | x | 31 | 43 | 30 | 91*
Cc1[nH]c2ccccc2c1C1=CC(=O)C=CC1=O | 52* | x | x | x | x | 4
CC(=O)Nc1ccc(NC(=S)Nc2ccc(Br)cc2)cc1 | 98* | 1 | -13 | 14 | 14 | 88*
CCc1noc(C)c1C(=O)N(CCC(C)C)c1c(N)n(Cc2ccccc2)c(=O)[nH]c1=O | 0 | 1 | -5 | 13 | -5 | x
CC(=O)NN1C(=O)/C(=C\c2ccc(O)cc2)SC1=S | 1 | 7 | 15 | -7 | -9 | x
Cc1cccc(NC(=O)c2cc3c(=O)n4ccccc4nc3s2)c1 | 0 | 5 | 14 | 7 | -2 | x
N#C/C(=N\Nc1ccc(S(=O)(=O)N2CCCCCC2)cc1)C(N)=S | 96* | x | -1 | 38 | 36 | 91*
O=C(NCCSCc1ccco1)Nc1cccc(Cl)c1 | 79* | -1 | -8 | -3 | 22 | 79*
O=C(C(O)c1ccccc1)N1CCN(S(=O)(=O)c2ccc(F)c(F)c2)CC1 (stereo not given) | 0 | x | x | x | x | x
O=C(Nc1ccc(F)cc1)Nc1cccc(Br)c1 | 89* | 11 | -12 | 17 | 31 | 91*
COC(=O)N(C)C[C@H]1OCc2cnnn2CCCC(=O)N([C@H](C)CO)C[C@H]1C | -1 | x | x | x | x | x
Cc1cc(Cl)c(OCCOCCN2CCC(C)CC2)c(Br)c1 | 12 | 11 | -27 | 14 | 40 | x
CC(C)NC(=O)C1(C)CSCC(=O)N1Cc1cccc(C(F)(F)F)c1 (stereo not given) | 0 | x | x | x | x | x
COc1ccccc1NC(=O)c1nnn(Cc2ccccc2)c1NC(=O)C(F)(F)F | 74* | 3 | -8 | -1 | 1 | 73*
Cc1ccc(-n2ncc3c(N4CCCC(C)C4)ncnc32)c(C)c1 (stereo not given) | 59* | 17 | -3 | -149 | 37 | 43*
O=C(CSc1ccc(F)cc1)Nc1ccc(Br)cc1 | 58* | 0 | -11 | -91 | 9 | 67*
CC1C(=O)N2CCCc3cc(S(=O)(=O)N(C)c4ccccc4)cc1c32 (stereo not given) | 0 | -2 | -1 | 10 | 3 | x
COc1ccccc1CNc1nc(NC(C)C)nc2cc(-c3ccccc3)sc12 | 75* | x | x | x | x | 101*
CCC(C)c1ccc(NC(=O)COc2c(F)c(F)c(C(F)(F)F)c(F)c2F)cc1 (stereo not given) | 83* | 3 | -9 | 11 | 61 | 95*
O=[N+]([O-])c1cccc(-c2n[nH]c(=S)n2-c2ccccc2)c1 | x | -10 | 4 | -35 | 0 | x
